# Assay outcomes as filed in PubChem BioAssay.
# An excerpt weighted towards active compounds, which were near 31% of everything screened.
# CYP2C9 act: increases human cytochrome P450 2C9 activity; P11712; recombinant CYP2C9, luciferin-H conversion, luminescence; hits give high values; factor 1 = untreated enzyme, 0 = blocked; activation factor at 5 µM; actives 1.4% (n = 96,000); AID 1024;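 active = activation factor of 2 or more for CYP2C9 at a 5 µM dose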;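 note: 0 = sulfaphenazole-blocked wells and 1 = vehicle-only wells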
# PLAP activator: human PLAP activation; actives 1.2% (n = 96,000); P05187; purified PLAP enzyme, luminescent substrate read-out; hits give high values; activation fold at 20 µM; in the data active = activation fold above about 2
# Target sequence (P05187 whole entry, looked up): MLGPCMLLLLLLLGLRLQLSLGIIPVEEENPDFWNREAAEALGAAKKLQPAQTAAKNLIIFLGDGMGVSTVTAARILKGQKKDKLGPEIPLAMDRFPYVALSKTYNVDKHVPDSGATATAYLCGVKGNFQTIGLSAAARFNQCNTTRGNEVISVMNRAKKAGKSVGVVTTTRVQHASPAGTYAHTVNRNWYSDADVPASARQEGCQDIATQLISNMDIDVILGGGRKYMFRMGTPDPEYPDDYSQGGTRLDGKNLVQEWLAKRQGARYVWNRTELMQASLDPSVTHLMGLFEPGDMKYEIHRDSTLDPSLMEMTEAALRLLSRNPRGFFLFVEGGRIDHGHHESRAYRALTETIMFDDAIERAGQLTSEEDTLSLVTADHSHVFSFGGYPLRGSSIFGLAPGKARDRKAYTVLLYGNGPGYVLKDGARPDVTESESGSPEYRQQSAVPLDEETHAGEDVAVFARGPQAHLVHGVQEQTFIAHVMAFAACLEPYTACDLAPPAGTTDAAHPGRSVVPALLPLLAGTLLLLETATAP
# CYP2C9 inh: human CYP2C9 inhibition. CYP2C9 Supersomes, luciferin-H conversion, luminescence. inhibition, % at 5 µM. actives 20% (n = 96,000). AID 777;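 active = blocking of liver enzyme CYP2C9 beyond about 50% at 5 µM, limit read from the data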
# CYP2C19 inhib: blocks human cytochrome P450 2C19; AID 778; P33261; inhibition, % at 5 µM; actives 21% (n = 96,000); CYP2C19 Supersomes, luciferin-H EGE luminescence, 30 min;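 active = CYP2C19 inhibition above a set limit at 5 µM in the primary screen, cut at about 50% in these data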;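 note: plate controls were negative control wells for no effect and 2.5 mM tranylcypromine positive control for full effect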
# CYP2C19 activ: increases human CYP2C19 enzyme activity. P33261. recombinant CYP2C19, luciferin-H EGE luminescence; hits give high values; 0 = fully inhibited enzyme, 1 = untreated enzyme. activation factor at 5 µM. 96,000 tested, under 10 active. AID 1025;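 active = activation factor of at least 2 at 5 µM in the primary screen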;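 note: 0 = wells with 2.5 mM tranylcypromine and 1 = vehicle-only wells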
# * = called active by the depositor.
SMILES,CYP2C9 act,PLAP activator,CYP2C9 inh,CYP2C19 inhib,CYP2C19 activ
CC(C)n1c(CCC(=O)O)ccc1-c1ccccc1,0.9,1,11,14,0.9
CCOC(=O)CC1C(=O)NCCN1Cc1cccc(C(F)(F)F)c1 (configuration not stated),1.2,1.5,-20,55*,0.4
O=C(Nc1nnc(-c2ccccc2)s1)c1cc(S(=O)(=O)N2CCOCC2)c(Cl)cc1Cl,1,1.1,4,1,1
CCOc1ccccc1C1C(C(=O)Nc2ccccc2OC)=C(C)Nc2nc(CCCO)nn21 (configuration not stated),0.7,1.5,25,37,0.6
CCOc1cc(CNc2ncc(-c3ccc(OC)cc3)n2C)ccc1O,0.5,1.6,47,59*,0.4
COc1ccc(NC(=O)CSc2ncnc3c2cnn3Cc2ccccc2)cc1OC,0.7,0.8,34,18,0.8
CCn1c(SCc2ccc(C(=O)OC)o2)nc2sc3c(c2c1=O)CCCC3,0.5,1.4,49,21,0.8
C#CCn1cc[n+](CC(=O)N(C)C)c1,1.1,1.3,-7,-13,1.1
CCn1c(=O)c2c(nc(SCc3ccccn3)n2C)n(C)c1=O,1.2,0.9,-19,-4,1
CN(CC(=O)NC1CCCCCC1)S(=O)(=O)c1ccc2c(c1)n(C)c(=O)c(=O)n2C,1,1,-4,-8,1.1
Cc1nn(Cc2ccc([N+](=O)[O-])cc2)c(=O)n1-c1c(F)cccc1F,1,1,5,59*,0.4
CCC(=O)N1c2ccc(C)cc2C2=NNC(=S)NC21O (configuration not stated),1,0.9,2,0,1
CCCC(CCC)n1[nH]c(=O)c2c(C)cc(C)nc21,1.1,1,-5,-2,1
O=C(Oc1ccccc1C(=O)N1CCOCC1)c1cccc(Br)c1,1,1.2,0,-6,1.1
CN1C(=O)C(CC(=O)Nc2ccc(F)cc2)N(CCCc2ccccc2)C1=S (configuration not stated),0.1,0.9,89*,60*,0.4
c1ccc2sc(SCc3ccc(-c4nnco4)cc3)nc2c1,0.8,1.2,15,79*,0.2
COc1cc(/C=C(/C(=O)c2cccs2)c2nc3ccccc3[nH]2)ccc1O,0.5,0.7,55*,23,0.8
CC(=O)NCCCc1nc2ccccc2n1Cc1ccccc1C,1.2,1,-21,13,0.9
CC(=O)Nc1sc2c(c1CN1CCN(C)CC1)CCCC2,1.1,0.9,-12,20,0.8
COc1ccc2cnn(-c3ccccc3)c(=O)c2c1OC,0.9,0.8,14,5,1
Cc1ccc(C(=O)NC(=S)NCC2CCCO2)cc1 (configuration not stated),0.6,0.9,37,68*,0.3
Cc1ccc(C2=NN3C(C(=O)c4ccccc4)Oc4ccccc4C3C2)cc1 (configuration not stated),0.3,1.2,70*,82*,0.2
CCc1nc(NC2CCCCC2)c(C#N)c2c1COC(C)(C)C2,1,0.9,1,-10,1.1
Cc1ccc(CNC(=O)CN2C(=O)COc3ccc(C)cc32)cc1,1.1,1.1,-12,69*,0.3
Nc1nc(SCC(=O)Nc2ccccc2Sc2ccccc2)n[nH]1,0.5,2.3*,51*,99*,0
SMILES,CYP2C9 act,PLAP activator,CYP2C9 inh,CYP2C19 inhib,CYP2C19 activ
CC(=O)Nc1ccc(NCC(O)COc2ccccc2)cc1 (configuration not stated),0.7,0.9,34,56*,0.4
CCCc1ccccc1OCCNC(C)=O,0.9,0.9,9,26,0.7
N#CCn1nnc(-c2ccc3c(c2)OCO3)n1,0.8,1,21,67*,0.3
CCN1CCN(S(=O)(=O)c2ccc(S(=O)(=O)NCC3CCCO3)cc2)CC1 (configuration not stated),1,1,1,-10,1.1
Cc1cc(=O)c2n(Cc3ccc(Cl)cc3)nc[n+]2[nH]1,0.7,1,26,36,0.6
CCCCCCC1/C(=N/O)CCC1C(=O)OC (configuration not stated),0.6,0.9,44,66*,0.3
Oc1[nH]c2ccccc2c1/C=N/c1nccs1,0.9,1.2,14,53*,0.5
COc1cccc(C2=CC(c3ccccc3)n3ncnc3N2)c1 (configuration not stated),0.4,1.3,55*,55*,0.5
CC(=O)Nc1ccc(NC(=O)CNS(=O)(=O)c2ccc(C)cc2)cc1,0.7,0.9,28,42,0.6
S=c1[nH]nc(CSc2nc3ccccc3s2)n1Cc1ccccc1,0.9,1,10,1,1
COc1ccc(C(=O)Nc2cccc(-c3nnc(-c4ccco4)o3)c2)cc1,0.4,1.6,60*,42,0.6
COc1ccc(C(=O)c2c[nH]c(C(=O)NCc3cccs3)c2)cc1,0.9,0.9,10,2,1
CCN(CC)S(=O)(=O)c1ccc(Br)c(OC)c1,1.9,0.9,-85,82*,0.2
CC(=O)Nc1ccc(OCC(O)CN2CCN(c3cccc(Cl)c3)CC2)cc1 (configuration not stated),0.4,1.3,56*,34,0.7
Cc1ccc2nc(NC(=O)C3CCCN(S(=O)(=O)c4cnc[nH]4)C3)sc2c1 (configuration not stated),0.5,1.8,51*,26,0.7
CCOC(=O)c1nnn(-c2nc(OC)nc(N3CCCC3)n2)c1-c1ccccc1,0.5,1.1,53*,68*,0.3
Cc1ccc(-c2nnn(CC(=O)N3CCC(C)CC3)n2)o1,0.7,0.9,28,18,0.8
CCOC(=O)C1CCN(c2nc3ccccc3nc2C(C#N)C(=O)OC(C)COC)CC1 (configuration not stated),0.4,1,63*,61*,0.4
O=S(=O)(c1ccccc1)c1nc(-c2cccs2)oc1NCCCn1ccnc1,0.1,1.2,92*,98*,0
CN(C)S(=O)(=O)c1ccc(N2CCCC2)c(C(=O)NC(c2ccccc2)c2ccccc2)c1,0.5,1.3,54*,-7,1.1
Cn1c2ccccc2c2nn(-c3ccccc3)c(=O)cc21,0.7,1.1,30,71*,0.3
CCCn1c(CCC(=O)Nc2ccccc2Cc2ccccc2)nc2cc(S(=O)(=O)N3CCOCC3)ccc21,0.2,1.4,75*,28,0.7
Clc1ccc2nc3ccccn3c2c1,1.1,1,-8,15,0.8
Cc1noc(C)c1Cc1ccc(O)cc1,0.7,1,31,23,0.8
